Among the data in the supplement of paper PMC6555819 are PBM binding z-score values, retold here.

In one experiment the test system is PPARg:RXRa (NR concentration 180 nM, RXRa partner concentration 90 nM). The experiment in a line: PBM binding z-score (relative to random genomic background probes); higher = stronger binding; sequences stand for … in GC…GCGATTGACAGCGTAGAATGAAGG
In short, it runs like this: (§1)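 Custom Agilent 4×180K protein-binding microarrays carried double-stranded probes. Their 34-nt variable regions held direct-repeat seeds, single-nucleotide variants, half-site ablations and random human genomic background sequences. Arrays were incubated 1 h with ligand-free nuclear receptor dimers in PBS pH 7.4, 2% milk, 0.02% Triton X-100, 1 mM DTT, 0.2 mg/mL BSA and 0.4 mg/ml salmon testes DNA. Antibodies against each partner (one per run) detected binding, and scanned fluorescence was regression-normalized. Binding z-scores use random background probes as reference.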
In turn, TCGAGTAGGTTAGGGGCATTCACAATGGCGTCGA gave a PBM binding z-score of 1.01.

On to TCAAATAGGTAAACAGGTGAAAGTCCGTAAGTTA, for which the PBM binding z-score is 2.64.

CTACCAAGGTGAACAAGGTCGGTGATTACTATTC showed a PBM binding z-score of 0.819.

GCATATAGGTAATACAAGGTGAATGTCCGATTGT: the PBM binding z-score was 1.37.

CATCAAAGTTCAAGGTAACGTAACAGAAAGCAGC returned a PBM binding z-score of 3.59.

The sequence ATATGTAGGTTAGCTGGGATCATTCAGACTAGGC showed a PBM binding z-score of 3.18.

Sequence ACTTACGGTTCAACGAGGTTATAGCACGCGTATA displayed a PBM binding z-score of 1.09.

Take CCTACTCGGCCAAAGGTCATTGATTCCAATGCTC: the PBM binding z-score is 10.1.

CCTAGTTGGTCAGGAGGTGACACACCGGATATGA showed a PBM binding z-score of 1.04.

Sequence TGACCAAGGTGAAGGTCGTTGATCCCTCTGTAGA registered a PBM binding z-score of 2.18.

Turning to GGAACGAGGGCATACGAGTTGATAGCATGGCGAT, the PBM binding z-score was 1.28.

As for TCTATTAGTTGAAGGGCGACCGACGAGTCCGTTT, the PBM binding z-score was -0.000303.

TCTTGTAGATCAAGCAGGTTGAGAAAGCCTGAGT had a PBM binding z-score of -0.512.

ACAGACAGGTGATGAATGTAACTCAGGCTATCAT came in with a PBM binding z-score of 0.735.

For the sequence AGAATGAGGTTACCACAGATCAGGGAAACGCTTG, the PBM binding z-score came to 2.72.

Regarding ACAGACAGGTGAGGAAGGTAACTCAGGCTATCAT, the PBM binding z-score worked out at 0.575.

In turn, GATACAGGGTCAAGCCCAGAGTACGCGTATTGAT gave a PBM binding z-score of 6.04.

In turn, CCTTACGGGTCAAGGCTATAGCACGGGTGGTACG yielded a PBM binding z-score of 3.91.

On to CCTAGTTGGTCAGTAGGTCACACACCGGATATGA, for which the PBM binding z-score stood at 4.58.

In turn, AATCGGAGGACAAAGGTCAGAGCTACGCCAGTGA registered a PBM binding z-score of 8.17.

As for CAAACTAGGTCAAGAGGACAAAGTCCGCTTCCCG, the PBM binding z-score worked out at 7.86.

Sequence CCTAGCAGGCCAGGGTCATTCAAGCATTTCGCTT showed a PBM binding z-score of 0.697.

As to CCTCCTGGGCCAAGGTCATTGATCAGTCAAAGCA, the PBM binding z-score worked out at 1.39.

For the sequence ATCTCTGGGTAAAGTTCAGTGAAAGATCGATAGA, the PBM binding z-score came to 4.06.

The sequence CTCGAAAGGTTGTGCTCAGGTGAGTATACCAAAC had a PBM binding z-score of -0.0653.

ATCGAAAGGTCGTGAGGTGAGTATTCAGAAAGGC gave a PBM binding z-score of 4.06.

Take AGAATGAGGTTACCAACGATCAGGGAAACGCTTG: the PBM binding z-score came to 2.78.

As to TCATCTAGGTAAAAGGTGAAAGTCGGTGTGGTAA, the PBM binding z-score worked out at 10.

In turn, TCTAGCAGGCCAGAGGGTCTCTCAAGAGGTACGG yielded a PBM binding z-score of 0.13.

In turn, CAAACTAGGTCACCGGAAGGTCACAGTCCGCATG displayed a PBM binding z-score of 9.97.

On to ATCTCTAGGAAAAAGTTCAGTGAATCCCGAGGAT, for which the PBM binding z-score was 1.18.

As for TCTAGTTGGTTAAAGGTCACACACTCGAAATGCG, the PBM binding z-score came out at 9.55.

Sequence CGTCGAAGGTCAAGGTCAGTGAAAGAGACTCGAA came in with a PBM binding z-score of 6.6.

Turning to CCGACTGGGGCAAGGTTACCAGAACGCACAGCCA, the PBM binding z-score stood at 2.79.

With TCTTGTAGATCAAAGGTGAAGAAAGCCGAAGCCT, the PBM binding z-score amounted to 7.41.

ATATGTAGGTTAGCTGGGGTCATTCGGACTAGGC showed a PBM binding z-score of 5.79.

For the sequence TCTCGGAGGACTCGAAGGTCAGAGCTTTCCAGAG, the PBM binding z-score is -0.316.

As to CCGAGTAGGTGATGGGGCATTCAGGCAACGGTGA, the PBM binding z-score was 3.51.

The sequence TCGAGTAGGGTAGGGGCATTCAGAATGGCGTCGA displayed a PBM binding z-score of 0.642.

For TCATATACGTAAAAGGTGAAAGTCGGTGTGGTAA, the PBM binding z-score turned out to be 1.68.

The test system of another experiment is PPARg:RXRa 270nM:90nM, anti-RXR (NR concentration 270 nM, RXRa partner concentration 90 nM). The experiment is described as above. In outline: as §1
With TCGAGTAGGTTAGGGGCATTCACAATGGCGTCGA, the PBM binding z-score stood at 1.84.

As to TCAAATAGGTAAACAGGTGAAAGTCCGTAAGTTA, the PBM binding z-score was 3.76.

Consider CTACCAAGGTGAACAAGGTCGGTGATTACTATTC, for which the PBM binding z-score came to 0.753.

As for GCATATAGGTAATACAAGGTGAATGTCCGATTGT, the PBM binding z-score worked out at 1.14.

CATCAAAGTTCAAGGTAACGTAACAGAAAGCAGC displayed a PBM binding z-score of 4.

In turn, ATATGTAGGTTAGCTGGGATCATTCAGACTAGGC showed a PBM binding z-score of 2.72.

Turning to ACTTACGGTTCAACGAGGTTATAGCACGCGTATA, the PBM binding z-score stood at 1.32.

CCTACTCGGCCAAAGGTCATTGATTCCAATGCTC came in with a PBM binding z-score of 9.26.

In turn, CCTAGTTGGTCAGGAGGTGACACACCGGATATGA had a PBM binding z-score of 1.33.

The sequence TGACCAAGGTGAAGGTCGTTGATCCCTCTGTAGA registered a PBM binding z-score of 3.17.

As to GGAACGAGGGCATACGAGTTGATAGCATGGCGAT, the PBM binding z-score is 0.666.

For TCTATTAGTTGAAGGGCGACCGACGAGTCCGTTT, the PBM binding z-score was 2.13.

The sequence TCTTGTAGATCAAGCAGGTTGAGAAAGCCTGAGT gave a PBM binding z-score of 0.973.

Take ACAGACAGGTGATGAATGTAACTCAGGCTATCAT: the PBM binding z-score was -0.0666.

In turn, AGAATGAGGTTACCACAGATCAGGGAAACGCTTG came in with a PBM binding z-score of 2.65.

On to ACAGACAGGTGAGGAAGGTAACTCAGGCTATCAT, for which the PBM binding z-score was -0.276.

GATACAGGGTCAAGCCCAGAGTACGCGTATTGAT returned a PBM binding z-score of 5.82.

CCTTACGGGTCAAGGCTATAGCACGGGTGGTACG showed a PBM binding z-score of 4.41.

In turn, CCTAGTTGGTCAGTAGGTCACACACCGGATATGA returned a PBM binding z-score of 4.46.

AATCGGAGGACAAAGGTCAGAGCTACGCCAGTGA had a PBM binding z-score of 7.23.

CAAACTAGGTCAAGAGGACAAAGTCCGCTTCCCG displayed a PBM binding z-score of 6.69.

Consider CCTAGCAGGCCAGGGTCATTCAAGCATTTCGCTT, for which the PBM binding z-score came out at 1.82.

As for CCTCCTGGGCCAAGGTCATTGATCAGTCAAAGCA, the PBM binding z-score was found to be 2.83.

In the case of ATCTCTGGGTAAAGTTCAGTGAAAGATCGATAGA, the PBM binding z-score stood at 5.26.

In turn, CTCGAAAGGTTGTGCTCAGGTGAGTATACCAAAC registered a PBM binding z-score of 0.312.

In turn, ATCGAAAGGTCGTGAGGTGAGTATTCAGAAAGGC had a PBM binding z-score of 4.24.

For AGAATGAGGTTACCAACGATCAGGGAAACGCTTG, the PBM binding z-score came out at 2.43.

For the sequence TCATCTAGGTAAAAGGTGAAAGTCGGTGTGGTAA, the PBM binding z-score is 9.2.

TCTAGCAGGCCAGAGGGTCTCTCAAGAGGTACGG had a PBM binding z-score of 0.975.

As for CAAACTAGGTCACCGGAAGGTCACAGTCCGCATG, the PBM binding z-score turned out to be 7.71.

ATCTCTAGGAAAAAGTTCAGTGAATCCCGAGGAT came in with a PBM binding z-score of 3.25.

TCTAGTTGGTTAAAGGTCACACACTCGAAATGCG returned a PBM binding z-score of 8.64.

In turn, CGTCGAAGGTCAAGGTCAGTGAAAGAGACTCGAA yielded a PBM binding z-score of 6.24.

Consider CCGACTGGGGCAAGGTTACCAGAACGCACAGCCA, for which the PBM binding z-score is 3.43.

Sequence TCTTGTAGATCAAAGGTGAAGAAAGCCGAAGCCT displayed a PBM binding z-score of 7.96.

Regarding ATATGTAGGTTAGCTGGGGTCATTCGGACTAGGC, the PBM binding z-score was determined as 5.43.

Sequence TCTCGGAGGACTCGAAGGTCAGAGCTTTCCAGAG had a PBM binding z-score of 1.24.

CCGAGTAGGTGATGGGGCATTCAGGCAACGGTGA displayed a PBM binding z-score of 4.41.

As to TCGAGTAGGGTAGGGGCATTCAGAATGGCGTCGA, the PBM binding z-score worked out at 1.82.

For the sequence TCATATACGTAAAAGGTGAAAGTCGGTGTGGTAA, the PBM binding z-score came out at 3.88.
